Experimental data reported in paper PMC7862700, “An all-to-all approach to the identification of sequence-specific readers for epigenetic DNA modifications on cytosine”.

Columns and labels:
Assay in all cases: DAPPL (digital affinity profiling via proximity ligation, sequencing); 10 mM Tris-HCl pH 7.5, 50 mM NaCl, 1 mM DTT, 4% glycerol, room temperature, 30 min; GST-TFs on glutathione beads, 16-mer random dsDNA library, 0.1% formaldehyde crosslink after washing; high values mean tight binding
FEV = biological target: T1, FEV (Homo sapiens, UniProt Q99581 1-238); conditions: protein: recombinant; tags: N-terminal GST; dsDNA, one strand shown
T1 sequence: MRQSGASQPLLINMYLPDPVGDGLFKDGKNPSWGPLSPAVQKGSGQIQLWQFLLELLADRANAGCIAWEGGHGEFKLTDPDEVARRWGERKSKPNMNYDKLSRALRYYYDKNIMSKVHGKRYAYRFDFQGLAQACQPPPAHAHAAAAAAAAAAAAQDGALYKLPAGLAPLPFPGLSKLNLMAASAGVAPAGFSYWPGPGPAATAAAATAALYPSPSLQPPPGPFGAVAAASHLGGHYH
Procedure, shortened: (§1)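 Human transcription factors carrying a GST fusion were produced in yeast, bound to glutathione beads, tagged with DNA barcodes and pooled together with a tag-only sample. Each pool was held with 200 nmole of a random double-stranded 16-mer DNA library in Tris/NaCl/DTT/glycerol buffer for 30 min at room temperature, then washed, crosslinked in 0.1% formaldehyde, proximity-ligated with BsaI/T4 ligase (1 h, 37 °C), PCR-amplified and sequenced on an Illumina NextSeq500. Binding signal is the read frequency of each hexamer for a given factor divided by its frequency in the tag-only sample.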

ETV5 = ETV5 (Homo sapiens, UniProt P41161 1-510); conditions: protein: recombinant; tags: N-terminal GST; dsDNA, one strand shown
Procedure, shortened: as §1

HSF1 = HSF1 (Homo sapiens, UniProt Q00613 1-529); conditions: protein: recombinant; tags: N-terminal GST; chain copies: 3; dsDNA, one strand shown
Procedure, shortened: as §1

SPIC = biological target: T2, SPIC (Homo sapiens, UniProt Q8N5J4 1-248); conditions: protein: recombinant; tags: N-terminal GST; dsDNA, one strand shown
T2 sequence: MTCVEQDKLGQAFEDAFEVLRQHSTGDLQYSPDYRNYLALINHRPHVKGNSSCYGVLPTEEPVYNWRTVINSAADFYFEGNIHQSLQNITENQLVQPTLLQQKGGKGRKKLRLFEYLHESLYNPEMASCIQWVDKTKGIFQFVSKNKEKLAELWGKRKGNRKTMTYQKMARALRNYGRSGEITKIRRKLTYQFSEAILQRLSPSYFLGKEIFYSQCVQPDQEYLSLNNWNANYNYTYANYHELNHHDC
Procedure, shortened: as §1

ELF4 = ELF4 (Homo sapiens, UniProt Q99607 1-663); conditions: protein: recombinant; tags: N-terminal GST; dsDNA, one strand shown
Procedure, shortened: as §1

ELK4 = biological target: T3, ELK4 (Homo sapiens, UniProt P28324-2 1-405); conditions: protein: recombinant; tags: N-terminal GST; dsDNA, one strand shown
T3 sequence: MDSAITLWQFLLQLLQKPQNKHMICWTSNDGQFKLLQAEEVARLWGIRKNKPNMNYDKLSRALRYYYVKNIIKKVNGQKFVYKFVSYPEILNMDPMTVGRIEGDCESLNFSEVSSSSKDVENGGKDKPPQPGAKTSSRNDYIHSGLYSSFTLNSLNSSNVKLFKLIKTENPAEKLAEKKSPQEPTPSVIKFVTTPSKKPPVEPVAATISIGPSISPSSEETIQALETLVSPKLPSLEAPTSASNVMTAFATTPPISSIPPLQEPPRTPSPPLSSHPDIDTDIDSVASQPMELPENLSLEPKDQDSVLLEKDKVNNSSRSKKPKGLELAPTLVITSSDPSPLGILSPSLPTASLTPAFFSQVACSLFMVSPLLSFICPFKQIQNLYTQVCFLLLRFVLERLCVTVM
Procedure, shortened: as §1

ETV2 = biological target: T4, ETV2 (Homo sapiens, UniProt O00321 1-342); conditions: protein: recombinant; tags: N-terminal GST; dsDNA, one strand shown
T4 sequence: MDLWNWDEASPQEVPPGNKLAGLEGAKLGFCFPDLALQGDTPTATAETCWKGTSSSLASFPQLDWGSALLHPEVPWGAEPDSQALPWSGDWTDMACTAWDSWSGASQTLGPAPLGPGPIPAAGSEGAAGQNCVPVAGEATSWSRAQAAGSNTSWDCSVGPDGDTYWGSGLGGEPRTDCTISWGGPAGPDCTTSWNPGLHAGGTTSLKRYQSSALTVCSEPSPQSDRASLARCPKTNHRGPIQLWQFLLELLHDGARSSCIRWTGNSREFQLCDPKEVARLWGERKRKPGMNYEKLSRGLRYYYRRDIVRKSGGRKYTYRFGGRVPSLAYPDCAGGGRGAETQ
Procedure, shortened: as §1

ELF3 = biological target: T5, ELF3 (Homo sapiens, UniProt P78545 1-371); conditions: protein: recombinant; tags: N-terminal GST; dsDNA, one strand shown
T5 sequence: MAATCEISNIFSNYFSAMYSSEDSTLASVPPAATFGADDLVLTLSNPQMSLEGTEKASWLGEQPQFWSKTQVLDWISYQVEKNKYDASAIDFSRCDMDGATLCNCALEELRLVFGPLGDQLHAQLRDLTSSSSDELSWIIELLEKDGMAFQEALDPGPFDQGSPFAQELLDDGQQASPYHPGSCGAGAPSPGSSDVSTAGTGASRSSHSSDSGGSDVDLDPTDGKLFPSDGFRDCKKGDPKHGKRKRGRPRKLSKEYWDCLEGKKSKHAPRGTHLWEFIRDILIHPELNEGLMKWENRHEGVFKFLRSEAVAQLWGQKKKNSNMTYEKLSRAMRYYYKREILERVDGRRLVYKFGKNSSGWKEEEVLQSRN
Procedure, shortened: as §1

CRX = CRX (Homo sapiens, UniProt O43186 1-299); conditions: protein: recombinant; tags: N-terminal GST; dsDNA, one strand shown
Procedure, shortened: as §1

ETV1 = ETV1 (Homo sapiens, UniProt P50549 1-477); conditions: protein: recombinant; tags: N-terminal GST; dsDNA, one strand shown
Procedure, shortened: as §1

ERF = biological target: T6, ERF (Homo sapiens, UniProt P50548 1-548); conditions: protein: recombinant; tags: N-terminal GST; dsDNA, one strand shown
T6 sequence: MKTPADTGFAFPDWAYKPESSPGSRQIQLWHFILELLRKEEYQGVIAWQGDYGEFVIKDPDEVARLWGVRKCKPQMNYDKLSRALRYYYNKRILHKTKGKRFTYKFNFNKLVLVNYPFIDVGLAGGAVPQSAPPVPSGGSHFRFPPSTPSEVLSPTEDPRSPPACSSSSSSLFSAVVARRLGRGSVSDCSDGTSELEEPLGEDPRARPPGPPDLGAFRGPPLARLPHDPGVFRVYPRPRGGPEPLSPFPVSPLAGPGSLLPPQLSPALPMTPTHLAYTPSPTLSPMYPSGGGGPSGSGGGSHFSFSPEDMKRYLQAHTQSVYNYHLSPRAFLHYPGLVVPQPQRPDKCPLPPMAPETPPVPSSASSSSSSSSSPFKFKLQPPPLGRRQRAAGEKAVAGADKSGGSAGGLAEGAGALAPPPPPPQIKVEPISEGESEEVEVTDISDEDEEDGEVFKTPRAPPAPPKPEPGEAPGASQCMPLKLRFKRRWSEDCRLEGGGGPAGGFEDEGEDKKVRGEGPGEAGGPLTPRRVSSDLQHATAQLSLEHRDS
Procedure, shortened: as §1

ETV3L = biological target: T7, ETV3L (Homo sapiens, UniProt Q6ZN32 1-361); conditions: protein: recombinant; tags: N-terminal GST; dsDNA, one strand shown
T7 sequence: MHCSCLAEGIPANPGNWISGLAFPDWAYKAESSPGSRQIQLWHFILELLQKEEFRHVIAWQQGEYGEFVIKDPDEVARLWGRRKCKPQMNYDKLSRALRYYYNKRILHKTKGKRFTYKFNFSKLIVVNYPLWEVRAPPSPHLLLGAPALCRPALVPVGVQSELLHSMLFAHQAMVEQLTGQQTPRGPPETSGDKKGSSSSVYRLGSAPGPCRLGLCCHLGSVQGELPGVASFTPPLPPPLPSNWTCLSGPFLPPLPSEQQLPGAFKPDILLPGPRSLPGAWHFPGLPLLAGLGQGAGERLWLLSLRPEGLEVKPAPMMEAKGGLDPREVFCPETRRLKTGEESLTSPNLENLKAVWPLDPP
Procedure, shortened: as §1

ETS2 = biological target: T8, ETS2 (Homo sapiens, UniProt P15036 1-469); conditions: protein: recombinant; tags: N-terminal GST; dsDNA, one strand shown
T8 sequence: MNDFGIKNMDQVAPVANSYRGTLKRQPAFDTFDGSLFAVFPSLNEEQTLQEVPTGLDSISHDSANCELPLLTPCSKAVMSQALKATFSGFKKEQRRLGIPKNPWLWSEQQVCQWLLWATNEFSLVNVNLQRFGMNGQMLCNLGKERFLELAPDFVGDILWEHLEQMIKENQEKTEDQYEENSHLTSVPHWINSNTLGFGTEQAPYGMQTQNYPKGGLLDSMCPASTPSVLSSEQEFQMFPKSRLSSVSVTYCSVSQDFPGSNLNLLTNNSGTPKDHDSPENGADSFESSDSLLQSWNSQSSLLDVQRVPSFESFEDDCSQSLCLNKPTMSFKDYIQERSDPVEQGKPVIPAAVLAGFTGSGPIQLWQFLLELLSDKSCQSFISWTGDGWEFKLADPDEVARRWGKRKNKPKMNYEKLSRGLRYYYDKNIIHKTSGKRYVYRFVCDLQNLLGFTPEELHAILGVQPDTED
Procedure, shortened: as §1

SPDEF = biological target: T9, SPDEF (Homo sapiens, UniProt O95238 1-335); conditions: protein: recombinant; tags: N-terminal GST; dsDNA, one strand shown
T9 sequence: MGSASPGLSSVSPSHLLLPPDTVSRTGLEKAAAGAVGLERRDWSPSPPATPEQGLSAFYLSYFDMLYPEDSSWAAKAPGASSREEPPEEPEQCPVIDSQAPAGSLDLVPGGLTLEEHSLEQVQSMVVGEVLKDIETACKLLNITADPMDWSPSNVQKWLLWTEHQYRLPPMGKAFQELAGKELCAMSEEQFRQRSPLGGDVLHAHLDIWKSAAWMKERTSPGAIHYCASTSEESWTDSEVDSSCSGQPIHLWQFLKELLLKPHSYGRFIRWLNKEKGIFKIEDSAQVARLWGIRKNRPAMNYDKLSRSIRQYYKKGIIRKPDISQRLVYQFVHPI
Procedure, shortened: as §1

ETV7 = biological target: T10, ETV7 (Homo sapiens, UniProt Q9Y603 1-341); conditions: protein: recombinant; tags: N-terminal GST; dsDNA, one strand shown
T10 sequence: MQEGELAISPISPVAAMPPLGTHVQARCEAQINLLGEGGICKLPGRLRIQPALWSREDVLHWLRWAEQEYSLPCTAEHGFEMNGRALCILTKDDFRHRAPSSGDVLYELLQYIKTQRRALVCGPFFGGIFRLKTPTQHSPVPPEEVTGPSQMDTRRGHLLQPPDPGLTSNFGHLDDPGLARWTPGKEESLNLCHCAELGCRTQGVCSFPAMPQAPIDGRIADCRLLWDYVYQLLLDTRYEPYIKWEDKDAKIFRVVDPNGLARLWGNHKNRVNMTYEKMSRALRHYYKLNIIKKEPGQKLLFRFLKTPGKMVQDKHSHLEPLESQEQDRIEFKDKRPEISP
Procedure, shortened: as §1

ELF5 = biological target: T11, ELF5 (Homo sapiens, UniProt Q9UKW6-2 1-255); conditions: protein: recombinant; tags: N-terminal GST; dsDNA, one strand shown
T11 sequence: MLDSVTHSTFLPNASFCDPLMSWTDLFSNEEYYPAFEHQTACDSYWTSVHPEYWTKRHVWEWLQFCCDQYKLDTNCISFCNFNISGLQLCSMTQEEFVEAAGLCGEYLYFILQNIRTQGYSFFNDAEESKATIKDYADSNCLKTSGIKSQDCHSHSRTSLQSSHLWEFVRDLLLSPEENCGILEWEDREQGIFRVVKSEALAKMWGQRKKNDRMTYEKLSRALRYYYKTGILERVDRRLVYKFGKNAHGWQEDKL
Procedure, shortened: as §1

ETV3 = biological target: T12, ETV3 (Homo sapiens, UniProt P41162-2 1-143); conditions: protein: recombinant; tags: N-terminal GST; dsDNA, one strand shown
T12 sequence: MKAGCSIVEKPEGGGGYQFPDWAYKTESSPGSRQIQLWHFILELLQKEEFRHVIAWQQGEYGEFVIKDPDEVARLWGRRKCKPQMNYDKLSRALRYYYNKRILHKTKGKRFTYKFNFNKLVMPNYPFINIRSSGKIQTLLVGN
Procedure, shortened: as §1

ETV6 = ETV6 (Homo sapiens, UniProt P41212 1-452); conditions: protein: recombinant; tags: N-terminal GST; dsDNA, one strand shown
Procedure, shortened: as §1

Sequence of ETV1 (P50549 whole entry): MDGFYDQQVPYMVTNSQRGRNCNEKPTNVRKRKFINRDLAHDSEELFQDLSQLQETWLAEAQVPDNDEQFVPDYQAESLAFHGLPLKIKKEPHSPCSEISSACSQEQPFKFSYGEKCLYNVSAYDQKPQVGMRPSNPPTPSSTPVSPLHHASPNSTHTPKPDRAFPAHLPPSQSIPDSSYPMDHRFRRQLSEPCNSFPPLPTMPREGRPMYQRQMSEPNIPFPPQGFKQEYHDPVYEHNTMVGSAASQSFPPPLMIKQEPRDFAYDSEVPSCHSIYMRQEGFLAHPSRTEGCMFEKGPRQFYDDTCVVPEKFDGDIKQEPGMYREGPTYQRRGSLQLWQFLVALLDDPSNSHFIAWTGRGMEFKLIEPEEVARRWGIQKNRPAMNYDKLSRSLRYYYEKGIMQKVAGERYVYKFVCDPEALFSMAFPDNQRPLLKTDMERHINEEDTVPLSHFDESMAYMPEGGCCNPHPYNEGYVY
Sequence of ELF4 (Q99607 whole entry): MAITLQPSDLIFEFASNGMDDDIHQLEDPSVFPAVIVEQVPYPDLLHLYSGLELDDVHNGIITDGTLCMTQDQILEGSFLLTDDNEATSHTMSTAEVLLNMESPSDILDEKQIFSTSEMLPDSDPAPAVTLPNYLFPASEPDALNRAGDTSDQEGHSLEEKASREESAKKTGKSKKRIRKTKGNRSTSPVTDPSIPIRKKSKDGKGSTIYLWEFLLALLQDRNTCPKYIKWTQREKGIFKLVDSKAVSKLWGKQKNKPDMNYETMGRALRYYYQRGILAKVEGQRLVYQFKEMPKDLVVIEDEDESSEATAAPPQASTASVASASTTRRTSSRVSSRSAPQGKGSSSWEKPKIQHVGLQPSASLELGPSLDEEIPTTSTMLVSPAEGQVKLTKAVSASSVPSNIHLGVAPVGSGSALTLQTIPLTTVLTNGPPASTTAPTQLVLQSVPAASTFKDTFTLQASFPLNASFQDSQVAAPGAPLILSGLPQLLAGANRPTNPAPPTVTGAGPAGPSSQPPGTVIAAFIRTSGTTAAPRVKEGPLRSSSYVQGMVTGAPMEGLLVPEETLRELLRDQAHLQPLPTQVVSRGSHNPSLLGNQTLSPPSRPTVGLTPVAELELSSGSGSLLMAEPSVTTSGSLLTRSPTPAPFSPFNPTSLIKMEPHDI
Sequence of CRX (O43186 whole entry): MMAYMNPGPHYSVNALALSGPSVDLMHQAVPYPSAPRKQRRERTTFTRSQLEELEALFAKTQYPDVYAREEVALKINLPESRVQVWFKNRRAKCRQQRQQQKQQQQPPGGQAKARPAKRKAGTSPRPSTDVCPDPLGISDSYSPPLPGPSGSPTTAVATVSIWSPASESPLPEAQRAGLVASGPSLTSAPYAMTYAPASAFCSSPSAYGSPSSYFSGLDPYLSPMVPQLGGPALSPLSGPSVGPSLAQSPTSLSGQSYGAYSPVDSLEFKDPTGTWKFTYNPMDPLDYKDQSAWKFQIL
Sequence of ETV5 (P41161 whole entry): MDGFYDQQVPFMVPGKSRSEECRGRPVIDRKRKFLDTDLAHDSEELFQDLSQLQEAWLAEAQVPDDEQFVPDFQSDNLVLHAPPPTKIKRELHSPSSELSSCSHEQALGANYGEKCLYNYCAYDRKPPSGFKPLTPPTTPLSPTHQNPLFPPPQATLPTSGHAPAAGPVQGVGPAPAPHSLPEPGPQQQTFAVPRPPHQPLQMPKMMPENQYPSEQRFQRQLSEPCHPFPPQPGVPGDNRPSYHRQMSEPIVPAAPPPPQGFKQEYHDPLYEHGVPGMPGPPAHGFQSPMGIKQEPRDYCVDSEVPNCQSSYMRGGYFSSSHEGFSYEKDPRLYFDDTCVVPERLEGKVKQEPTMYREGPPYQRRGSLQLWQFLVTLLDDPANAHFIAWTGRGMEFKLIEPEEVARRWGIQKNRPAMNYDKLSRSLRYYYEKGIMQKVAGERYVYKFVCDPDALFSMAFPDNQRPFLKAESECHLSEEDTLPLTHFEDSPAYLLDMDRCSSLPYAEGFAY
Sequence of ETV6 (P41212 whole entry): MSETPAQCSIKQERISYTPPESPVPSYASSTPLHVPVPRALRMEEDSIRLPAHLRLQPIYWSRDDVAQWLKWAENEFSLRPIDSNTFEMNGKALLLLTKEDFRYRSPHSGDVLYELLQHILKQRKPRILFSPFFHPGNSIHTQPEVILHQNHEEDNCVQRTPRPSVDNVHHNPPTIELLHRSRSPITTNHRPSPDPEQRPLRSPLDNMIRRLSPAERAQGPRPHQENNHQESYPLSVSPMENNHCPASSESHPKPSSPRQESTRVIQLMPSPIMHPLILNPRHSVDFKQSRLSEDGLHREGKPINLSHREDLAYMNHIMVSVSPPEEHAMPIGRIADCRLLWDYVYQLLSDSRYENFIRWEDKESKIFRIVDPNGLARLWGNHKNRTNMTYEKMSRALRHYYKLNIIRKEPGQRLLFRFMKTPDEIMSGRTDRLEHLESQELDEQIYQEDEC
Sequence of HSF1 (Q00613 whole entry): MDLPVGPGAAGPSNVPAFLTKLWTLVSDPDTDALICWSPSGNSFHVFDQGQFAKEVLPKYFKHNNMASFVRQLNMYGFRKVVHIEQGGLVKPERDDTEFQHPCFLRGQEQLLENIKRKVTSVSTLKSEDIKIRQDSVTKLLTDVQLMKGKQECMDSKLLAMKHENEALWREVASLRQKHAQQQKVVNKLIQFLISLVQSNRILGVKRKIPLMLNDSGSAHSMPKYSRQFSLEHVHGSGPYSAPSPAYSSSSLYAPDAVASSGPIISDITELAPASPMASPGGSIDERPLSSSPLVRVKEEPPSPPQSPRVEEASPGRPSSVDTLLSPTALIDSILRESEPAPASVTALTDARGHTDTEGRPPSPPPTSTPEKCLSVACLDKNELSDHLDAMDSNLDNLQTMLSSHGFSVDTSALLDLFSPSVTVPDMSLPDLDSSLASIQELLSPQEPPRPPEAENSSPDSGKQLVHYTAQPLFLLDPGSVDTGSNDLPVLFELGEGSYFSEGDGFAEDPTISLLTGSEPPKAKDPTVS

ACTTTC was tested, and the binding signal (FEV) was 1.49 fold enrichment (6-mer frequency, TF over GST control), the binding signal (ETV5) was 1.65 fold enrichment (6-mer frequency, TF over GST control) and the binding signal (HSF1) was 2.49 fold enrichment (6-mer frequency, TF over GST control). The binding signal (SPIC) was 1.6 fold enrichment (6-mer frequency, TF over GST control), the binding signal (ELF4) was 1.53 fold enrichment (6-mer frequency, TF over GST control) and the binding signal (ELK4) was 1.86 fold enrichment (6-mer frequency, TF over GST control). For the same sequence, the binding signal (ETV2) was 1.62 fold enrichment (6-mer frequency, TF over GST control), the binding signal (ELF3) was 1.6 fold enrichment (6-mer frequency, TF over GST control) and the binding signal (CRX) was 1.63 fold enrichment (6-mer frequency, TF over GST control). For the same sequence, the binding signal (ETV1) was 1.7 fold enrichment (6-mer frequency, TF over GST control), the binding signal (ERF) was 1.63 fold enrichment (6-mer frequency, TF over GST control) and the binding signal (ETV3L) was 1.59 fold enrichment (6-mer frequency, TF over GST control). The binding signal (ETS2) was 1.6 fold enrichment (6-mer frequency, TF over GST control), the binding signal (SPDEF) was 1.51 fold enrichment (6-mer frequency, TF over GST control) and the binding signal (ETV7) was 1.51 fold enrichment (6-mer frequency, TF over GST control). The binding signal (ELF5) was 1.74 fold enrichment (6-mer frequency, TF over GST control), the binding signal (ETV3) was 1.63 fold enrichment (6-mer frequency, TF over GST control) and the binding signal (ETV6) was 1.57 fold enrichment (6-mer frequency, TF over GST control).
